# Data as given in PubChem BioAssay (EPA / NIEHS).
# Records with an inconclusive call do not appear. The source made the active and inactive calls. The calls were made as follows: active = hit-call score of the fitted dose curve at least 0.9, where 1 is the maximum; inconclusive = response in the unintended direction; inactive = score below 0.9.
# Legend:
# [1] = molecular target: human Caspase 5 (CASP5), CASP5 (gene 838) (UniProt P51878); assay: NVS_ENZ_hCASP5: NovaScreen (NVS) Enzymatic Assay for human Caspase 5 (CASP5) (AID 2283137)
# human Caspase 5 (CASP5), CASP5 (gene 838), sequence (P51878 whole entry, looked up): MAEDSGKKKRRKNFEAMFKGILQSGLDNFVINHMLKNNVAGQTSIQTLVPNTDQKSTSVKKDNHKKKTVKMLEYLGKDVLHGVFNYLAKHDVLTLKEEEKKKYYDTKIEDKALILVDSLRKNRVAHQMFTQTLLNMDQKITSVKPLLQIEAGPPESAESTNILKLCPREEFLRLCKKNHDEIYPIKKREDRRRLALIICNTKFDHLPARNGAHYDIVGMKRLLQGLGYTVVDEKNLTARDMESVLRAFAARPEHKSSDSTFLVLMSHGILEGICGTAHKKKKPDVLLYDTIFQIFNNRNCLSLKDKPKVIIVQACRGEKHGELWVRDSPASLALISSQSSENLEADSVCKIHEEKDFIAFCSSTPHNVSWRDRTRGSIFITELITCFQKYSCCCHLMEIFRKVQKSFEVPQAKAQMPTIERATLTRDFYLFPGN
# How it was run: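 Caspase 5 enzyme activity, detected as fluorescence signal loss, is measured in a biochemical format using E. coli-expressed protein. Reading occurs 2 hours post-dosing. Screening runs at 25 uM, with confirmed actives titrated to 50 uM maximum.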
# [2] = molecular target: human Caspase 4 (CASP4), CASP4 (gene 837) (UniProt P49662); assay: NVS_ENZ_hCASP4: NovaScreen (NVS) Enzymatic Assay for human Caspase 4 (CASP4) (AID 2283143)
# human Caspase 4 (CASP4), CASP4 (gene 837), sequence (P49662 whole entry, looked up): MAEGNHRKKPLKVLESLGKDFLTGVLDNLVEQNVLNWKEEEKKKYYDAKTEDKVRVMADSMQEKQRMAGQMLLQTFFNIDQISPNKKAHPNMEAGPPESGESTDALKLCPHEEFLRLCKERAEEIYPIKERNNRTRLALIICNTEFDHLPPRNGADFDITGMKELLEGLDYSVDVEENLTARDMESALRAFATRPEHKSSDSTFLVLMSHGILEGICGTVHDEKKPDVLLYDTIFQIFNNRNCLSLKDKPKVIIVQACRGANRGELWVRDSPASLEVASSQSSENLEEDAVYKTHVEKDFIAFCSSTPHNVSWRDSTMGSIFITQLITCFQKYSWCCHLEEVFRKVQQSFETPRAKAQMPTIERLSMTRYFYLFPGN
# How it was run: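 Compounds were first tested in duplicate at 25 uM, and hits were titrated singly to a 50 uM maximum. Recombinant protease from E. coli was read by fluorescence 2 h post-dose, and activity loss was fitted against the DMSO baseline.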
# [3] = molecular target: human Dual Specificity Protein Phosphatase 3 (DUSP3), DUSP3 (gene 1845) (UniProt P51452); assay: NVS_ENZ_hDUSP3: NovaScreen (NVS) Enzymatic Assay for human Dual Specificity Protein Phosphatase 3 (DUSP3) (AID 2283152);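 also: phosphatase activity of recombinant human DUSP3 on a fluorogenic substrate without cells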
# human Dual Specificity Protein Phosphatase 3 (DUSP3), DUSP3 (gene 1845), sequence (P51452 whole entry, looked up): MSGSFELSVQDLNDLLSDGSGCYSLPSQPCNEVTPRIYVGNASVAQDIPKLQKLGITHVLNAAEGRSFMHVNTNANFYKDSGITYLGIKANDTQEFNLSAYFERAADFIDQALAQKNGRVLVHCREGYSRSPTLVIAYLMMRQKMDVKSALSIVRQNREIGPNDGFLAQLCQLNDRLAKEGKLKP
# How it was run: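 Cell-free fluorescence-intensity enzyme activity assay with recombinant protein and substrate; loss of signal fitted relative to DMSO baseline. Primary screen in duplicate at 25 uM, actives then run in concentration series; measured 0 h after dosing.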
# [4] = molecular target: human Elastase, ELANE (gene 1991) (UniProt P08246); assay: NVS_ENZ_hElastase: NovaScreen (NVS) Enzymatic Assay for human Elastase (AID 2283153)
# human Elastase, ELANE (gene 1991), sequence (P08246 whole entry, looked up): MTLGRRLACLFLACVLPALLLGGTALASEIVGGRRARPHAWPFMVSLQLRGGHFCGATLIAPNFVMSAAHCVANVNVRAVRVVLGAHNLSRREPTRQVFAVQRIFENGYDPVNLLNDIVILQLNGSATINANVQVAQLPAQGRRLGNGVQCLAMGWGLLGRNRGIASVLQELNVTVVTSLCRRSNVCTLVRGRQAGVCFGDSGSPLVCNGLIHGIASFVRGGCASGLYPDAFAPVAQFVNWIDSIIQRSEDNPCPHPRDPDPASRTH
# How it was run: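 Concentration-response to 50 uM max, run singly for chemicals passing a threshold (e.g., 30% inhibition) in a duplicate 25 uM single-point screen. Neutrophil-derived human elastase, absorbance read-out of enzyme activity at 1.5 h; DMSO baseline.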
# [5] = molecular target: human Esterase Plasma (ES), BCHE (gene 590) (UniProt P06276); assay: NVS_ENZ_hES: NovaScreen (NVS) Enzymatic Assay for human Esterase Plasma (ES) (AID 2283157)
# human Esterase Plasma (ES), BCHE (gene 590), sequence (P06276 whole entry, looked up): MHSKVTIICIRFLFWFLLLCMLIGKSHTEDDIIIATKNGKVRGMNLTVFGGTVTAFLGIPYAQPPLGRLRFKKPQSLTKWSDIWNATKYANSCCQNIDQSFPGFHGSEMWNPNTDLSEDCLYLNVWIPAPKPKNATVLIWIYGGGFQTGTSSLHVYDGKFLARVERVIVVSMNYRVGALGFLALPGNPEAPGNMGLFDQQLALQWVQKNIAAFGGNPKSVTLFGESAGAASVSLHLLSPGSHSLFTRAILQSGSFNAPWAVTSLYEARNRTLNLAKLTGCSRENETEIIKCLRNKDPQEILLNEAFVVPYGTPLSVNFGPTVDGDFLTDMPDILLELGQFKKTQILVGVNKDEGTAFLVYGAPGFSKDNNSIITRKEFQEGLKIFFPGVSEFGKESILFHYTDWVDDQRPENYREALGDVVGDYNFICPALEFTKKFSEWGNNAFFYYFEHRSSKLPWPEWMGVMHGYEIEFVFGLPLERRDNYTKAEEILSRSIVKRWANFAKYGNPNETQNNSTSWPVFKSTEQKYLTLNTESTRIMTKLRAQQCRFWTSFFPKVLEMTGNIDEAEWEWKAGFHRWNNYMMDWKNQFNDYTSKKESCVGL
# How it was run: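 Human plasma-derived enzyme, cell-free, colorimetric readout at 0.25 h. Primary screen 25 uM in duplicate; hits (e.g. ≥30% inhibition) rerun singleton up to 50 uM. DMSO = negative control/baseline.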
# [6] = molecular target: Glycogen synthase kinase-3 beta (Homo sapiens) (UniProt P49841); assay: NVS_ENZ_hGSK3b: NovaScreen (NVS) Enzymatic Assay for human Glycogen Synthase Kinase-3 beta (GSK3b) (AID 2283165)
# Glycogen synthase kinase-3 beta (Homo sapiens), sequence (P49841 whole entry, looked up): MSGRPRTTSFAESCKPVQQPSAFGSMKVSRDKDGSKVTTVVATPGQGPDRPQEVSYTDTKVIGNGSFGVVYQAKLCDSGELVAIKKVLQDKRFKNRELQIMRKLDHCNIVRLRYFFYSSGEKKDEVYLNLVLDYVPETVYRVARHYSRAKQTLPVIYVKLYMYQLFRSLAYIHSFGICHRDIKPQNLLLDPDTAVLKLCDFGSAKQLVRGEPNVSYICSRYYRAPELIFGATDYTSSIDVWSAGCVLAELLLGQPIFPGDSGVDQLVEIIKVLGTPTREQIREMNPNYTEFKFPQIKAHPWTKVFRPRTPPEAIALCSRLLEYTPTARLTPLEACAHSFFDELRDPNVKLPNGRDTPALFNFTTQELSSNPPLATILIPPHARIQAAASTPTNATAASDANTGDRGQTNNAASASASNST
# How it was run: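 Recombinant enzyme with specific fluorescent substrate, 1 h, product separated by electrophoretic mobility shift. Primary duplicate screen at 25 uM; actives (e.g. 30% inhibition) followed in singleton concentration-response to 50 uM. Signal loss fitted versus DMSO.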
# [7] = molecular target: human Beta-secretase (BACE), BACE1 (gene 23621) (UniProt P56817); assay: NVS_ENZ_hBACE: NovaScreen (NVS) Enzymatic Assay for human Beta-secretase (BACE) (AID 2283140);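 also: hits are inhibitors that reduce fluorescent substrate signal versus DMSO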
# human Beta-secretase (BACE), BACE1 (gene 23621), sequence (P56817 whole entry, looked up): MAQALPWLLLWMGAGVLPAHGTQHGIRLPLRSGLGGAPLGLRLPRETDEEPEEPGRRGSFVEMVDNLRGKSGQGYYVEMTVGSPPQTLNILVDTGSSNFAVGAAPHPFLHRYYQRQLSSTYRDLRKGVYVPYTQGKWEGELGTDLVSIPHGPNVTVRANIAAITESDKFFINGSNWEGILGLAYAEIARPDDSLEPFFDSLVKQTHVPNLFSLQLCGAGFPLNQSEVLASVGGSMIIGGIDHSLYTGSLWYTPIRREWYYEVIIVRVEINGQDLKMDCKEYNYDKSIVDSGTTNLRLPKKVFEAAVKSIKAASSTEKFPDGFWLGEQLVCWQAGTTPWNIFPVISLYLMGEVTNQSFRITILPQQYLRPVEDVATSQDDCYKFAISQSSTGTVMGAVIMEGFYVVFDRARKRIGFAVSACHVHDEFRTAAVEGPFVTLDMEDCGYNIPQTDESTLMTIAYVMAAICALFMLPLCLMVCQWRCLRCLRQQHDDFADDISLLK
# How it was run: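 Enzyme activity of SF9-produced BACE1 is measured cell-free by fluorescence, 1 hour post dosing, normalised to DMSO. Screening used 25 uM in duplicate, with concentration-response follow-up for actives.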
# [8] = molecular target: human Casein Kinase 1-delta (CK1D), CSNK1D (gene 1453) (UniProt P48730); assay: NVS_ENZ_hCK1D: NovaScreen (NVS) Enzymatic Assay for human Casein Kinase 1-delta (CK1D) (AID 2283148)
# human Casein Kinase 1-delta (CK1D), CSNK1D (gene 1453), sequence (P48730 whole entry, looked up): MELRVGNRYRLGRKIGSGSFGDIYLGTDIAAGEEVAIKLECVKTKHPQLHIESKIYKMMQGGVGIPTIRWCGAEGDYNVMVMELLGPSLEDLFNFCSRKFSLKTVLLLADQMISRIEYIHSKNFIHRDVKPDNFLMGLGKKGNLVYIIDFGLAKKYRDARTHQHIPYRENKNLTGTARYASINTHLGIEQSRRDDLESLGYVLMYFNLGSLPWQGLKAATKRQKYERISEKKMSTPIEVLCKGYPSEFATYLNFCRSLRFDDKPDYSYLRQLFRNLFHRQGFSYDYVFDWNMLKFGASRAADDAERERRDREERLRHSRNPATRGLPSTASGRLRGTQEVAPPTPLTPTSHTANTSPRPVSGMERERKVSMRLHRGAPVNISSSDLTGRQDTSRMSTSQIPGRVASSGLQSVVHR
# How it was run: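 Recombinant human CK1-delta, cell-free; fluorescent substrate with electrophoretic mobility-shift separation of product, read 1 h after dosing. Single 25 uM duplicate screen, then concentration-response up to 50 uM; loss of signal vs DMSO.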
# [9] = molecular target: human AKT serine/threonine Kinase 2 (AKT2), AKT2 (gene 208) (UniProt P31751); assay: NVS_ENZ_hAKT2: NovaScreen (NVS) Enzymatic Assay for human AKT serine/threonine Kinase 2 (AKT2) (AID 2283141)
# How it was run: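 Cell-free fluorescence/electrophoretic mobility shift readout of recombinant human AKT2 activity, 1 h after chemical dosing. Duplicate primary screen at 25 uM, then singleton concentration-response up to 50 uM; loss of signal versus DMSO baseline.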
# CDK2 (gene 1017) = CDK2 (gene 1017) (UniProt P24941); assay: NVS_ENZ_hCDK2: NovaScreen (NVS) Enzymatic Assay for human Cyclin-Cependent Kinase 2 (CDK2) (AID 2283144)
# How it was run: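 Compounds screened in duplicate at 25 uM, then in singleton concentration-response to a maximum of 50 uM, against recombinant CDK2; kinase activity read 1 hr after dosing by fluorescence with mobility-shift separation of substrate and product.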
# [10] = molecular target: human Acid Phosphatase 1 (ACP1), ACP1 (gene 52) (UniProt P24666); assay: NVS_ENZ_hACP1: NovaScreen (NVS) Enzymatic Assay for human Acid Phosphatase 1 (ACP1) (AID 2283136)
# human Acid Phosphatase 1 (ACP1), ACP1 (gene 52), sequence (P24666 whole entry, looked up): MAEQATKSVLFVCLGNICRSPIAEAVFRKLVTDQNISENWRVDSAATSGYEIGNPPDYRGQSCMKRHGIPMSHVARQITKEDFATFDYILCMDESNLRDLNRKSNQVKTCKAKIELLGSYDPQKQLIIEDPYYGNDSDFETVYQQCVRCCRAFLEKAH
# How it was run: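 Cell-free fluorescence read-out of phosphatase activity, substrate and product separated by mobility shift, taken 1.5 h after compound addition; protein produced in Sf9. Single 25 uM duplicate screen, followed by concentration series for actives, scored as signal loss relative to DMSO.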
# [11] = molecular target: human AKT serine/threonine Kinase 1 (AKT1), AKT1 (gene 207) (UniProt P31749); assay: NVS_ENZ_hAKT1: NovaScreen (NVS) Enzymatic Assay for human AKT serine/threonine Kinase 1 (AKT1) (AID 2283138)
# human AKT serine/threonine Kinase 1 (AKT1), AKT1 (gene 207), sequence (P31749 whole entry, looked up): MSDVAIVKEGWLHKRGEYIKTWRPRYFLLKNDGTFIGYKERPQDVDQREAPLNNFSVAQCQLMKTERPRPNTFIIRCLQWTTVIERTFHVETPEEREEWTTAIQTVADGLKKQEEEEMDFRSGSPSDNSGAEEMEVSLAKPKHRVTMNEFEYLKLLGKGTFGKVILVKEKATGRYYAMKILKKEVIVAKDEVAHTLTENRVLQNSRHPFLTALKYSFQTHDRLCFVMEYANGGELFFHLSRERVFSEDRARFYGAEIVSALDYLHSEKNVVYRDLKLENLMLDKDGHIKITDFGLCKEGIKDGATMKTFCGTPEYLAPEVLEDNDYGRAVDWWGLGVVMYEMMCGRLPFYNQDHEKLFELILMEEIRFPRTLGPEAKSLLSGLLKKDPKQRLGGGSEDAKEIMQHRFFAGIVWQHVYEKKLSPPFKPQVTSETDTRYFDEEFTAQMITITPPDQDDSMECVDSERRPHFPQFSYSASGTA
# How it was run: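 A biochemical assay with recombinant enzyme and specific substrate, read by fluorescence intensity with mobility-shift separation 1 hour after dosing. Actives from 25 uM duplicate screening were titrated up to 50 uM against DMSO baseline.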
# [12] = molecular target: human Colony Stimulating Factor 1 Receptor (CSF1R), CSF1R (gene 1436) (UniProt P07333); assay: NVS_ENZ_hCSF1R: NovaScreen (NVS) Enzymatic Assay for human Colony Stimulating Factor 1 Receptor (CSF1R) (AID 2283150)
# human Colony Stimulating Factor 1 Receptor (CSF1R), CSF1R (gene 1436), sequence (P07333 whole entry, looked up): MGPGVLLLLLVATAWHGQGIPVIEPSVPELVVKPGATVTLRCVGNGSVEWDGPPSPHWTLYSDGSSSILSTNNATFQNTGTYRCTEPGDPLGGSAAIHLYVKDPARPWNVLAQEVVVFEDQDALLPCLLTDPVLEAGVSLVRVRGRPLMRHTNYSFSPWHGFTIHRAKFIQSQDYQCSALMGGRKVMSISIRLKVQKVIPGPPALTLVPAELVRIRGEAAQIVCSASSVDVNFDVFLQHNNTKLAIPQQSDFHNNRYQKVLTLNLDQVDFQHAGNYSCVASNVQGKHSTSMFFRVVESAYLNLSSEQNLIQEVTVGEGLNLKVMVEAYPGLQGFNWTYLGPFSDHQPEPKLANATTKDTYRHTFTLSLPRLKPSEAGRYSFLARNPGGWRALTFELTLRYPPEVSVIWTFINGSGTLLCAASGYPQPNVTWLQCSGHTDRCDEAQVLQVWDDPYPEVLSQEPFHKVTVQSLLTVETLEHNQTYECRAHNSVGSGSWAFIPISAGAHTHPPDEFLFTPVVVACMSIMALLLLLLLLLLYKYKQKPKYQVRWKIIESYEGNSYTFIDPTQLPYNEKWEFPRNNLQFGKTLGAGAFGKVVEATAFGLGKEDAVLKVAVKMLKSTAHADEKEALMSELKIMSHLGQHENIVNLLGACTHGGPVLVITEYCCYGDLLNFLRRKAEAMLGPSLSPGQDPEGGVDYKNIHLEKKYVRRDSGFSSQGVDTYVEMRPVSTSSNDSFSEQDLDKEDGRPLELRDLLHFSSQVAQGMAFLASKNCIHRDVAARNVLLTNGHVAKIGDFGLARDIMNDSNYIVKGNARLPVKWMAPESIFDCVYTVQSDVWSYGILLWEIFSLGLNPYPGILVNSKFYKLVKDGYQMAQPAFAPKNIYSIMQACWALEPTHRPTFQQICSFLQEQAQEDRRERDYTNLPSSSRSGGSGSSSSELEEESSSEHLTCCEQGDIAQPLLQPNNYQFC
# How it was run: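 Compounds screened in duplicate at 25 uM, then concentration-response (top 50 uM) for those passing threshold such as 30% inhibition; recombinant CSF1R activity measured 1 h post-dosing via fluorescent substrate/product mobility-shift separation, loss of signal versus DMSO.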
# Caspase-3 (Homo sapiens) = Caspase-3 (Homo sapiens) (UniProt P42574); assay: NVS_ENZ_hCASP3: NovaScreen (NVS) Enzymatic Assay for human Caspase 3 (CASP3) (AID 2283139)
# How it was run: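 Single-concentration screening at 25 uM in duplicate, with concentration-response follow-up to a 50 uM maximum for chemicals passing the threshold. Caspase-3 (human, E. coli-expressed) activity was read as substrate fluorescence after 1 h, with loss of signal relative to DMSO.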
# [13] = molecular target: human Caspase 8 (CASP8), CASP8 (gene 841) (UniProt Q14790); assay: NVS_ENZ_hCASP8: NovaScreen (NVS) Enzymatic Assay for human Caspase 8 (CASP8) (AID 2283146)
# How it was run: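 The primary screen tested compounds in duplicate at a single 25 uM concentration, with actives followed up in concentration series. Activity of recombinant (E. coli) protease was measured by fluorescence 1 h post-dose, as signal loss against DMSO.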
# [14] = molecular target: human Janus Kinase 2 (Jak2), JAK2 (gene 3717) (UniProt O60674); assay: NVS_ENZ_hJak2: NovaScreen (NVS) Enzymatic Assay for human Janus Kinase 2 (Jak2) (AID 2283169)
# How it was run: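 Single-point duplicate screen at 25 uM, with hits run in concentration series to a 50 uM top dose. Substrate-product separation by mobility shift with fluorescence detection, 1 h post-dosing; DMSO baseline.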
# [15] = molecular target: Histone deacetylase 3 (Homo sapiens) (UniProt O15379); assay: NVS_ENZ_hHDAC3: NovaScreen (NVS) Enzymatic Assay for human Histone Deacetylase 3 (HDAC3) (AID 2283163)
# How it was run: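 Cell-free enzyme format: loss of fluorescent product after mobility-shift separation, 1 h incubation, recombinant human HDAC3. Single 25 uM duplicate screen first, then concentration series to a 50 uM top for hits; DMSO as baseline.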
structure (smiles),measurement,setting,value
CCN(Cc1cccnc1)C(=O)c1cccc(Cl)c1[C@]1(C)C(=O)N(Cc2ccc(OC)cc2OC)c2ccc(Cl)cc21,outcome,[1],inactive
same,outcome,[2],inactive
same,AC50,[3],14.1 µM (active)
same,AC50,[4],3.84 µM (active)
same,AC50,[5],16.8 µM (active)
same,outcome,[6],inactive
CN(C[C@@H](CC[N+]12CCC(C3CCCCC3)(CC1)CC2)c1ccc(Cl)c(Cl)c1)C(=O)c1cc(C(F)(F)F)cc(C(F)(F)F)c1,AC50,[7],29.9 µM (active)
same,outcome,[8],inactive
CCOC(=O)O[C@H](C)OC(=O)c1ccc2c(c1)cc(C(=O)NC1CCN(C(C)C)CC1)n2Cc1cc(-c2ccc(Cl)s2)on1,AC50,[7],0.447 µM (active)
same,AC50,[9],23.6 µM (active)
same,AC50,[5],9.43 µM (active)
CN(C)C(=O)C1(N2CCCCC2)CCN(CC[C@@]2(c3ccc(Cl)c(Cl)c3)CN(C(=O)c3ccccc3)CCO2)CC1,outcome,[7],inactive
same,AC50,[4],19 µM (active)
same,AC50,[5],17.5 µM (active)
Oc1ccc2ccccc2c1,outcome,CDK2 (gene 1017),inactive
same,AC50,[8],24.1 µM (active)
same,outcome,[5],inactive
c1ccc2ccccc2c1,outcome,[10],inactive
same,outcome,[11],inactive
same,outcome,CDK2 (gene 1017),inactive
same,outcome,[8],inactive
same,outcome,[12],inactive
COc1ccc2cc(S(=O)(=O)N[C@H](CC(=O)N[C@H](Cc3ccc(CN4[C@H](C)CCC[C@@H]4C)cc3)C(=O)N(C)C(C)C)c3ccc4c(c3)OCO4)ccc2c1,outcome,[7],inactive
same,AC50,[3],3.86 µM (active)
same,AC50,[4],9.38 µM (active)
same,AC50,[5],7.52 µM (active)
same,outcome,[6],inactive
CCN(Cc1cccc(S(=O)(=O)O)c1)c1ccc(C(=C2C=CC(=[N+](CC)Cc3cccc(S(=O)(=O)O)c3)C=C2)c2ccccc2S(=O)(=O)[O-])cc1,AC50,[1],5.36 µM (active)
same,outcome,Caspase-3 (Homo sapiens),inactive
same,AC50,[7],14.8 µM (active)
same,AC50,[2],4.96 µM (active)
same,outcome,[13],inactive
same,outcome,[8],inactive
same,AC50,[12],2.94 µM (active)
same,AC50,[3],12.5 µM (active)
same,AC50,[4],3.18 µM (active)
same,AC50,[14],12.4 µM (active)
CCCCCCCCOC(=O)c1cc(O)c(O)c(O)c1,AC50,[1],25.4 µM (active)
same,outcome,[11],inactive
same,outcome,[9],inactive
same,outcome,[2],inactive
same,outcome,[3],inactive
same,AC50,[4],12.5 µM (active)
same,outcome,[6],inactive
CN1C(=O)N(c2ccccc2Br)Cc2cnc(Nc3ccc4c(c3)OCC(CO)O4)nc21 (stereo unspecified),AC50,[1],12.5 µM (active)
same,AC50,CDK2 (gene 1017),11.7 µM (active)
same,AC50,[3],8 µM (active)
same,AC50,[4],17 µM (active)
same,AC50,[6],7.73 µM (active)
NCc1cccc(C2CCN(C(=O)c3ccc(C#Cc4ccccc4F)o3)CC2)c1,AC50,[7],41.8 µM (active)
same,AC50,[5],25 µM (active)
CC(=O)N1CCN(c2ccc(OC[C@H]3CO[C@](Cn4ccnc4)(c4ccc(Cl)cc4Cl)O3)cc2)CC1,outcome,[7],inactive
same,outcome,[8],inactive
same,outcome,[15],inactive
CN(C)c1ccc(C(=C2C=CC(=[N+](C)C)C=C2)c2ccc(N(C)C)cc2)cc1,AC50,[7],14 µM (active)
same,AC50,[5],1.62 µM (active)
